Holding throughout (assay): yeast three-hybrid, YBZ-1, SC-Leu-His + 0.5 mM 3-AT, 4 days
Holding throughout (details): tags: N-Gal4 AD-HA kept; label: inside an RPR1-promoter hybrid RNA with tandem MS2 sites; ssRNA

For one assay, the target named is T1, PUM1 PUF domain R6-SWQ (Homo sapiens, UniProt Q14671 828-1176, N1043S;Y1044W).
T1 sequence: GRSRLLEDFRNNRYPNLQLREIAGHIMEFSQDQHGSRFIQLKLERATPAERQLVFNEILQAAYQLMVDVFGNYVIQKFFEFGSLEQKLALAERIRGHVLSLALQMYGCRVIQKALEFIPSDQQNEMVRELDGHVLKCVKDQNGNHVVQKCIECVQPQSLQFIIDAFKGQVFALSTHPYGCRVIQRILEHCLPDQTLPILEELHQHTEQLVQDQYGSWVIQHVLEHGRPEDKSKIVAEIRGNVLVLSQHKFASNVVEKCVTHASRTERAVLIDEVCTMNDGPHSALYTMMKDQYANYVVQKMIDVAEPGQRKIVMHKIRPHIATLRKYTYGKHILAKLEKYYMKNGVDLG
The procedure, abridged:
(§1)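 The interaction score is the log change in variant frequency from input to selection. Scores were computed in log2 with a pseudocount of 1 for absent variants, using Illumina sequencing of PCR-amplified repeat regions. The input came from four days on SC-Leu and the selection from four days on SC-Leu-His + 0.5 mM 3-AT. The cells were strain YBZ-1 (LexA–MS2 coat fusion, HIS3 reporter) co-expressing Pumilio-1 PUF domain libraries and matching RNA elements from a centromeric plasmid.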

In the next assay the target is PUM1 PUF domain R1-KKT (Homo sapiens, UniProt Q14671 828-1176, S863K;R864K;Q867T). In a few lines: as §1
Another assay addresses PUM1 PUF domain R7-CCR (Homo sapiens, UniProt Q14671 828-1176, S1079C;N1080C;E1083R). In a few lines: as §1
For another assay, the target named is PUM1 PUF domain R4-PHQ (Homo sapiens, UniProt Q14671 828-1176, N971P). The procedure, abridged:
as §1

“GGCUAGAACUAGUGGAUCCCCCGGCGCCCGGCGGCUCGAGCCCGGGUAAGUGGAAAUAGUCUGCAUGCCGCCGGGCGCCAUGCCUGCAGGUCGACUCUAGAAAACAUG”: the binding signal with PUM1 PUF domain R6-SWQ was 3.61 log2 enrichment (interaction score).

For the sequence “GGCUAGAACUAGUGGAUCCCCCGGCGCCCGGCGGCUCGAGCCCGGGUAAGUGAAAAUAGUCUGCAUGCCGCCGGGCGCCAUGCCUGCAGGUCGACUCUAGAAAACAUG”, in the assay with PUM1 PUF domain R6-SWQ, the binding signal was 2.27 log2 enrichment (interaction score). With “GGCUAGAACUAGUGGAUCCCCCGGCGCCCGGCGGCUCGAGCCCGGGUAAGUGUAAAUCGUCUGCAUGCCGCCGGGCGCCAUGCCUGCAGGUCGACUCUAGAAAACAUG”, in the assay with PUM1 PUF domain R1-KKT, the binding signal was 3.84 log2 enrichment (interaction score). For “GGCUAGAACUAGUGGAUCCCCCGGCGCCCGGCGGCUCGAGCCCGGGUAAGUCUAAAUAGUCUGCAUGCCGCCGGGCGCCAUGCCUGCAGGUCGACUCUAGAAAACAUG”, the binding signal in the assay with PUM1 PUF domain R7-CCR was 3.07 log2 enrichment (interaction score). For “GGCUAGAACUAGUGGAUCCCCCGGCGCCCGGCGGCUCGAGCCCGGGUAAGUGUACAUAGUCUGCAUGCCGCCGGGCGCCAUGCCUGCAGGUCGACUCUAGAAAACAUG”, the binding signal in the assay with PUM1 PUF domain R4-PHQ is 2.14 log2 enrichment (interaction score).

The values are drawn from PMC8384837, “Expanding the binding specificity for RNA recognition by a PUF domain”.
